Hits are enriched below; roughly 31% of the tested compounds scored in any of these assays.
CYP2C19 activ = human CYP2C19 activators, primary screen, biochemical, luminescence; recombinant CYP2C19, luciferin-H EGE luminescence; stronger effect = higher value; 0 = fully inhibited enzyme, 1 = untreated enzyme; activation factor at 5 µM; 96,000 tested, under 10 active;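 active = activation factor of at least 2 at 5 µM in the primary screen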;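 note: 0 = wells with 2.5 mM tranylcypromine and 1 = vehicle-only wells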
CYP2C9 inhib = blockers of cytochrome P450 2C9 activity – biochemical, luminescence, ADME assay, primary screen; AID 777, 2007; CYP2C9 Supersomes, luciferin-H conversion; hit rate 20% among 96,000; P11712; inhibition, % at 5 µM;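 active = blocking of liver enzyme CYP2C9 beyond about 50% at 5 µM, limit read from the data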
Target sequence (P11712 whole entry, looked up): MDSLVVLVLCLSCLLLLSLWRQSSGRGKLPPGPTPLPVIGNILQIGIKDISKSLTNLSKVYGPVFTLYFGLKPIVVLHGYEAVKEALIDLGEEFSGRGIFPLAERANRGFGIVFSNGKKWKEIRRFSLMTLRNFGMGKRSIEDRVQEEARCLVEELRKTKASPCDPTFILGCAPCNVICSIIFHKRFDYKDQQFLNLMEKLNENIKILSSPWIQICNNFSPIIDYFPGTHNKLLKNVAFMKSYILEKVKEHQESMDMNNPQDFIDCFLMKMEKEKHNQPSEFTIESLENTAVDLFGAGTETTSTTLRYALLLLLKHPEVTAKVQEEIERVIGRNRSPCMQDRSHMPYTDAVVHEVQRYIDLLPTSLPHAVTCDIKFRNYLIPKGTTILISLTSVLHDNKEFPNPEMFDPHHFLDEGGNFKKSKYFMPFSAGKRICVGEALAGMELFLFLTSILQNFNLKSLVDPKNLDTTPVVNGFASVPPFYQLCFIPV
CYP2C19 inh = blockers of cytochrome P450 2C19 activity – biochemical, luminescence, ADME assay, primary screen. P33261. CYP2C19 Supersomes, luciferin-H EGE luminescence, 30 min. inhibition, % at 5 µM. hit rate 21% among 96,000;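 active = CYP2C19 inhibition above a set limit at 5 µM in the primary screen, cut at about 50% in these data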;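 note: plate controls were negative control wells for no effect and 2.5 mM tranylcypromine positive control for full effect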
CYP2C9 activ = human CYP2C9 activators, primary screen, biochemical, luminescence | recombinant CYP2C9, luciferin-H conversion; stronger effect = higher value; factor 1 = untreated enzyme, 0 = blocked | activation factor at 5 µM | hit rate 1.4% among 96,000 | AID 1024, 2008;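 active = activation factor of 2 or more for CYP2C9 at a 5 µM dose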;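 note: 0 = sulfaphenazole-blocked wells and 1 = vehicle-only wells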
PLAP activator = PLAP enzyme activators, biochemical, luminescence, HTS; activation fold at 20 µM; hit rate 1.2% among 96,000; purified PLAP enzyme, luminescent substrate read-out; stronger effect = higher value; AID 696, 2007; in the data active = activation fold above about 2
Active calls of the source: *.

SMILES | CYP2C19 activ | CYP2C9 inhib | CYP2C19 inh | CYP2C9 activ | PLAP activator
CCN(CCNC(=O)c1cccc(N2CCCC2=O)c1)c1ccccc1 | 0.1 | -10.2 | 89.1* | 1.1 | 1.4
COc1ccc(-c2cc(C(=O)O)c3ccccc3n2)c(OC)c1 | 1 | 61.8* | 4.7 | 0.4 | 0.8
Cn1c(=O)c2c(n(C)c1=O)=NC1(CCCCC1)ON=2 | 0.8 | 14.1 | 22.8 | 0.9 | 1.2
Cc1ccc(-n2c(SCC(=O)Nc3cc(C)on3)nc3c(c2=O)SC(C)C3)cc1 (stereo not given) | 0.8 | 33.5 | 17.7 | 0.7 | 1
O=C(CSc1ncccc1C(=O)O)NCCC1=CCCCC1 | 1 | 5.8 | 0.2 | 0.9 | 1
CC(C)CN1C(=O)c2ccc(C(=O)Nc3ccncc3)cc2C1=O | 0 | 97.3* | 97.9* | 0 | 0.9
CCOC(=O)C1=C(c2ccccc2)NC(SCC(N)=O)=C(C#N)C1c1cccnc1 (stereo not given) | 0.3 | 62.7* | 68.1* | 0.4 | 1.1
Cc1ccc(C(=O)c2coc3ccc(O)c(Cl)c23)cc1 | 0.5 | 6.3 | 54.4* | 0.9 | 1.2
CCOC(=O)C1CCN(c2cc(=O)n(C3CCCCC3)c(=O)[nH]2)CC1 | 0.9 | 15.2 | 8.0 | 0.8 | 1
CCOC(=O)c1cccc(NC(=O)C(NS(=O)(=O)c2ccc3c(c2)CCN3C(C)=O)C(C)C)c1 (stereo not given) | 0.8 | 67.9* | 19.2 | 0.3 | 1.1
CCCCCCCn1c(=N)n(CC(=O)c2ccco2)c2ccccc21 | 0.9 | 3.8 | 6.8 | 1 | 1
O=C(CCc1n[nH]c(=O)[nH]c1=O)N1CCCCC1 | 1.1 | 0.0 | -10.9 | 1 | 1.2
CCOC(=O)c1ccc(NC(=O)CSc2nccn2C)cc1 | 0.4 | 9.0 | 60.4* | 0.9 | 1.1
O=C(CSc1nc2ccccc2n1CC(=O)N1CCCC1)NCc1ccc2c(c1)OCO2 | 0.8 | 1.7 | 18.8 | 1 | 1.2
Cc1ccc(CCN2CC(C(=O)NCCCN3CCOCC3)CC2=O)cc1 (stereo not given) | 1.1 | -10.2 | -8.6 | 1.1 | 1.1
COc1ccc(N=Nc2nc3ccc(Br)cc3n2C)cc1 | 0.9 | -14.6 | 13.5 | 1.1 | 1
CC1(C)CC(=O)C2=C(C1)NC(=O)CC2c1cc2c(cc1Br)OCO2 (stereo not given) | 0.9 | 13.8 | 14.7 | 0.9 | 1
CCOC(=O)c1c(NC(=O)CC2SC(=NC)N(C)C2=O)sc(C)c1C (stereo not given) | 0.7 | 31.5 | 34.4 | 0.7 | 1.7
Cc1ccc(NC(=O)c2ccccc2OCC(=O)c2ccccc2)cc1 | 0.7 | 17.2 | 25.3 | 0.8 | 0.9
COC(=O)CC1COc2ccccc2N1C(=O)c1ccc(OC)cc1 (stereo not given) | 0.4 | 48.2 | 61.9* | 0.5 | 1.1
CCOC(=O)N1CCC(NC(=O)C(NC(=O)C2CCCCC2)C(C)C)CC1 (stereo not given) | 1 | -9.4 | -3.1 | 1.1 | 1.1
O=C1Cc2ccccc2C(=O)N1CCc1ccccc1 | 0.5 | 1.8 | 51.8* | 1 | 1.6
CCOC(=O)N1CCN(C(=O)CSc2nnc(-c3cccc(OC)c3)o2)CC1 | 0.6 | 54.5* | 40.3 | 0.5 | 1.5
Cc1nc2ccccn2c1/C(O)=C1\C(=O)C(=O)N(CCCn2ccnc2)C1c1ccncc1 (stereo not given) | 0.9 | 24.2 | 7.0 | 0.8 | 1
COCC(=O)Nc1cc([N+](=O)[O-])ccc1C | 1 | 9.4 | 0.0 | 0.9 | 0.9
SMILES | CYP2C19 activ | CYP2C9 inhib | CYP2C19 inh | CYP2C9 activ | PLAP activator
COc1cc2c(cc1OC)CN(CC(=O)Nc1ccc(C)cc1)CC2 | 0.4 | 59.8* | 64.7* | 0.4 | 1.8
CS(=O)(=O)N1CCC(C(=O)Nc2ccccc2Sc2ccccc2)CC1 | 0.7 | 18.0 | 25.7 | 0.8 | 0.9
CC1CCCCN1C(=O)Cn1cc(C(=O)c2ccco2)c2ccccc21 (stereo not given) | 0.2 | 68.5* | 83.3* | 0.3 | 1.5
COc1ccc(N2C(=O)CC(S/C(N)=N/N=C(\C)c3cccs3)C2=O)cc1 (stereo not given) | 0.8 | 43.7 | 21.4 | 0.6 | 1
Cc1ccc(C23CC4CC(CC(NC(=O)NC(C)(C)CO)(C4)C2)C3)cc1 | 0.3 | 74.8* | 73.2* | 0.3 | 2.3*
Cc1ccc(SC(C)C(=O)Nc2cccc(N(C)S(C)(=O)=O)c2)cc1 (stereo not given) | 0.4 | 82.9* | 60.8* | 0.2 | 1.5
CC(c1ccco1)N(C(=O)C12CC3(C)CC(C)(CC(C)(C3)C1)C2)c1ccccn1 (stereo not given) | 0.9 | 1.4 | 12.3 | 1 | 1.1
O=C(Nc1ccc(N2CCN(C(=O)c3ccco3)CC2)c(Cl)c1)c1c(F)c(F)c(F)c(F)c1F | 0.3 | 72.6* | 68.2* | 0.3 | 0.9
Cc1nonc1NC(=O)CSc1nnc(-c2ccoc2C)n1CC(C)C | 0.2 | 14.5 | 76.0* | 0.9 | 1
O=C(c1coc(=O)c(Br)c1)N1CCCc2ccccc21 | 0.9 | 26.4 | 8.0 | 0.7 | 1.2
COc1ccc(-c2oc(NC(=O)c3ccc(C)cc3)c(C#N)c2-c2ccc(OC)cc2)cc1 | 0.3 | 93.6* | 69.3* | 0.1 | 1.6
Cc1ccc(C(=O)NNC(=O)CSc2nnc(-c3ccncc3)n2-c2ccc(C)cc2)cc1 | 0.6 | 41.7 | 37.9 | 0.6 | 1.9
CCOC(=O)N1CCC(NC(=O)c2ccc(CS(=O)(=O)c3ccc(OC)cc3)o2)CC1 | 1 | 92.8* | -2.9 | 0.1 | 1
O=C(NCc1cccnc1)c1ccc2c(c1)OCO2 | 0.9 | -9.4 | 5.1 | 1.1 | 1
Cc1ccc(N2CC(C(=O)Nc3cc(C)on3)CC2=O)cc1 (stereo not given) | 0.8 | 17.6 | 17.5 | 0.8 | 1
Cc1ccc(C(=O)CNc2ccc(Br)cc2)cc1 | 0.2 | 30.6 | 75.4* | 0.7 | 0.8
CCCN(CCC)C(=O)c1ccc2c(c1)N(Cc1ccccc1)C(=O)CS2=O (stereo not given) | 1.1 | 86.1* | -7.2 | 0.1 | 1.3
CC(C)n1c(SC2CCOC2=O)nc2ccccc21 (stereo not given) | 0.9 | -89.4 | 5.6 | 1.9 | 0.8
COC(=O)NC1CCC(CC2CCC(NC(=O)OC)CC2)CC1 (stereo not given) | 0.9 | 10.1 | 9.2 | 0.9 | 1.2
Clc1ccc(Cc2nc(-c3cccnc3)no2)cc1 | 0.5 | 40.3 | 54.2* | 0.6 | 1
CCn1c(SCC(=O)N2CCCC(C)C2)nnc1-c1ccc(S(=O)(=O)N2CCN(C)CC2)cc1 (stereo not given) | 1.1 | -2.3 | -8.4 | 1 | 2*
CC(=O)Nc1cc(C(C)(C)C)c(O)c(C(C)(C)C)c1 | 0.8 | 88.4* | 22.5 | 0.1 | 1.4
O=C(NCc1ccc2c(c1)OCO2)c1nn2cccnc2c1Cl | 0.6 | 11.5 | 41.1 | 0.9 | 1
O=C(CCS(=O)(=O)c1ccc(Br)cc1)NC1CCCC1 | 0.9 | -10.0 | 12.2 | 1.1 | 0.8
COc1ccc(Nc2c3c(c(C#N)c4nc5ccccc5n24)CCC3)cc1 | 0.9 | 2.2 | 12.4 | 1 | 1.1
N#CC1=C(SCC(=O)NCc2ccccc2)NC(=O)CC1c1ccco1 (stereo not given) | 0.3 | 87.6* | 67.0* | 0.1 | 1.1
Cn1c(COc2ccccc2)nnc1SCc1cc(=O)[nH]c2ccccc12 | 0.3 | 77.1* | 71.9* | 0.2 | 1.3

Screening results from PubChem BioAssay.
